# Measured values taken from ChEMBL document CHEMBL1961873, “Compounds: GSK PKIS; Assays: Nanosyn kinase panel” (2012).
# Key:
# [1] = biological target: Sphingosine kinase 1 (Homo sapiens) (UniProt Q9NYA1); conditions: at 1 µM;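 also: mean SPHK1 inhibition value reported from the GSK PKIS kinase panel screen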
# [2] = biological target: T1, Sphingosine kinase 2 (Homo sapiens) (UniProt Q9NRA0); conditions: at 0.1 µM
# T1 sequence (whole entry): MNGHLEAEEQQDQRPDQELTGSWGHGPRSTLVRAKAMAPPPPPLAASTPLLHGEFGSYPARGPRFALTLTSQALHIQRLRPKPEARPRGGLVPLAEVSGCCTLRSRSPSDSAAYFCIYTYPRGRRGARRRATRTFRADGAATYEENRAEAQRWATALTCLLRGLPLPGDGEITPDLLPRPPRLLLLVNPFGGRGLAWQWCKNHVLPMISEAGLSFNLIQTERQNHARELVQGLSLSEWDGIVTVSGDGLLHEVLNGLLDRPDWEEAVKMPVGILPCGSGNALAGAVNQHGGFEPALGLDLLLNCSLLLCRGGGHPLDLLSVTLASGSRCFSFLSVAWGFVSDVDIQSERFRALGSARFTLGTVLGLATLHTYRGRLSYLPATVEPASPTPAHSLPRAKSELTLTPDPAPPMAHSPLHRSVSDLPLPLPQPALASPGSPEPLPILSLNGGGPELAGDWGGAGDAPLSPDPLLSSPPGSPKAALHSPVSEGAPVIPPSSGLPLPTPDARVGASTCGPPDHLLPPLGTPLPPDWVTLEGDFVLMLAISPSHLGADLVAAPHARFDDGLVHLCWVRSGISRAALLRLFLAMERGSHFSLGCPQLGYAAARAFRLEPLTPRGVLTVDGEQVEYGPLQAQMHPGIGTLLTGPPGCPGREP
# [3] = biological target: T1, Sphingosine kinase 2 (Homo sapiens); conditions: at 1 µM
# [4] = biological target: Casein kinase II subunit alpha (Homo sapiens) (UniProt P68400); conditions: at 0.1 µM
# Casein kinase II subunit alpha (Homo sapiens), sequence (P68400 whole entry, looked up): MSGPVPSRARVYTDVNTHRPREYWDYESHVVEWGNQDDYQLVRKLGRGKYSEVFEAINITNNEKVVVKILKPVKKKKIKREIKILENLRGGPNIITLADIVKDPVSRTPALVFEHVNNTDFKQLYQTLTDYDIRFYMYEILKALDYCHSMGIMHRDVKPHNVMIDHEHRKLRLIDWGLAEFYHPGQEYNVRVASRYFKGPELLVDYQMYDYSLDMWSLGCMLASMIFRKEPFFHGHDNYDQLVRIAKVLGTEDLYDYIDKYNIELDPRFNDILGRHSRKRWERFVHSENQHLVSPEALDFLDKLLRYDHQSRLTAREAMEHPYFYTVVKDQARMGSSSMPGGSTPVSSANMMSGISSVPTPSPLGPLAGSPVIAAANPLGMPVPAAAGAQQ
# [5] = biological target: Casein kinase II subunit alpha (Homo sapiens) (UniProt P68400); conditions: at 1 µM
# [6] = biological target: T2, Inhibitor of nuclear factor kappa-B kinase subunit alpha (Homo sapiens) (UniProt O15111); conditions: at 0.1 µM
# T2 sequence (whole entry): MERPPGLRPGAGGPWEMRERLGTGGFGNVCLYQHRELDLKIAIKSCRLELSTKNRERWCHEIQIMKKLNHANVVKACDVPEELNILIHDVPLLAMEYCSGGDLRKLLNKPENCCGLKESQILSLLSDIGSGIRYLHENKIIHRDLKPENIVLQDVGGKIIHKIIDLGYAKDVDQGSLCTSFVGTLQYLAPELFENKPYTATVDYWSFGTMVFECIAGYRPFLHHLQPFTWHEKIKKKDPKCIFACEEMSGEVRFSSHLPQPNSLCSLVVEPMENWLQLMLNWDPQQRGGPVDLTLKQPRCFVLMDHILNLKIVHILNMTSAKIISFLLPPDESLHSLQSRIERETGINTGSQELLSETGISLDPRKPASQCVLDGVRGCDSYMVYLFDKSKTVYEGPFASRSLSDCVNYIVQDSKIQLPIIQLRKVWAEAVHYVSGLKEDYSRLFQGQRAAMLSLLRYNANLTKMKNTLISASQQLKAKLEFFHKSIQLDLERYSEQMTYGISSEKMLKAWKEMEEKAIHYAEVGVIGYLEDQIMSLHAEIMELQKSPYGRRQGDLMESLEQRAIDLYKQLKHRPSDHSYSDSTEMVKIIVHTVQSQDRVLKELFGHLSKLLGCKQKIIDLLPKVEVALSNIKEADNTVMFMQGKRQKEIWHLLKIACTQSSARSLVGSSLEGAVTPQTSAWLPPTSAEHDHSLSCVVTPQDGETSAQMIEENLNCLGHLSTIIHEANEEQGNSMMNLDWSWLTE
# [7] = biological target: T2, Inhibitor of nuclear factor kappa-B kinase subunit alpha (Homo sapiens); conditions: at 1 µM
# [8] = biological target: T3, Inhibitor of nuclear factor kappa-B kinase subunit beta (Homo sapiens) (UniProt O14920); conditions: at 0.1 µM
# T3 sequence (whole entry): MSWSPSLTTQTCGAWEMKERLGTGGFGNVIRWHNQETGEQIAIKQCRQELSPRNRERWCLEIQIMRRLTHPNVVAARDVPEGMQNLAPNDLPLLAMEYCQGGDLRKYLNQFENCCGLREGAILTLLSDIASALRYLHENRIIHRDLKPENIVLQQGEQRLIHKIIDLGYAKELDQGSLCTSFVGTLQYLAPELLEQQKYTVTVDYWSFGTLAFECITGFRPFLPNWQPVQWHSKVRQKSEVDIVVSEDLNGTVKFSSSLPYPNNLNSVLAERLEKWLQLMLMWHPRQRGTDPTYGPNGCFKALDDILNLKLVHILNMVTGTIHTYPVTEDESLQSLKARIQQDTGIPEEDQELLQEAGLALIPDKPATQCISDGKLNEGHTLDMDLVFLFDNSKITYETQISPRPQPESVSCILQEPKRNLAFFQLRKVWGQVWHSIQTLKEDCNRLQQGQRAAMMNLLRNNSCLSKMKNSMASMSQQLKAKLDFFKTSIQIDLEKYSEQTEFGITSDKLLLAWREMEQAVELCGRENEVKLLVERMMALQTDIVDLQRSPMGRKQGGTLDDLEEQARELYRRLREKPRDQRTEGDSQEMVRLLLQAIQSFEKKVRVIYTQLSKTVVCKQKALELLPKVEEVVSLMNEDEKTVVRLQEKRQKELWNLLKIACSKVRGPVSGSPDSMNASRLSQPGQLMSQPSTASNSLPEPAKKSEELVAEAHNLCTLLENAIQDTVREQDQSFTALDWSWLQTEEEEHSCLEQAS
# [9] = biological target: T3, Inhibitor of nuclear factor kappa-B kinase subunit beta (Homo sapiens); conditions: at 1 µM
# [10] = biological target: T4, Inhibitor of nuclear factor kappa-B kinase subunit epsilon (Homo sapiens) (UniProt Q14164); conditions: at 0.1 µM;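 also: mean inhibition of IKKε reported, from the GSK PKIS dataset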
# T4 sequence (whole entry): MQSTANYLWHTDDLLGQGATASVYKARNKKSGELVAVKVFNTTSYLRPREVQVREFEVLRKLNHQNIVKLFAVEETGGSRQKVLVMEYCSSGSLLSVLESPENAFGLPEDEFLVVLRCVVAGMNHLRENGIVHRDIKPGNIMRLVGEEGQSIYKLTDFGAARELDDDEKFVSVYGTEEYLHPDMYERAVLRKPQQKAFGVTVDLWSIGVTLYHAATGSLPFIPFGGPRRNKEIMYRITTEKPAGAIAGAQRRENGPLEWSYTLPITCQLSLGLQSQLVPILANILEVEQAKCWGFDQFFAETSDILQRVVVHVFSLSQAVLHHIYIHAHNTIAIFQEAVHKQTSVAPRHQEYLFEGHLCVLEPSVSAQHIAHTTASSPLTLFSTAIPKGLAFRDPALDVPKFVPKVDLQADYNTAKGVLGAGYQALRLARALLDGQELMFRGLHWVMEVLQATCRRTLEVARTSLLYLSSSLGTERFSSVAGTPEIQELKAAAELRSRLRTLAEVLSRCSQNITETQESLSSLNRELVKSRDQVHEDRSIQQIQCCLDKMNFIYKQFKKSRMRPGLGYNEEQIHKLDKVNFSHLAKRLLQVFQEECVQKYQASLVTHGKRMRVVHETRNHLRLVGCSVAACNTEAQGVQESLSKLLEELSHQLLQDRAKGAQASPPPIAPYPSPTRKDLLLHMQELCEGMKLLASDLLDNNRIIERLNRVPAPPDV
# Sphingosine kinase 1 (Homo sapiens), sequence (Q9NYA1 whole entry): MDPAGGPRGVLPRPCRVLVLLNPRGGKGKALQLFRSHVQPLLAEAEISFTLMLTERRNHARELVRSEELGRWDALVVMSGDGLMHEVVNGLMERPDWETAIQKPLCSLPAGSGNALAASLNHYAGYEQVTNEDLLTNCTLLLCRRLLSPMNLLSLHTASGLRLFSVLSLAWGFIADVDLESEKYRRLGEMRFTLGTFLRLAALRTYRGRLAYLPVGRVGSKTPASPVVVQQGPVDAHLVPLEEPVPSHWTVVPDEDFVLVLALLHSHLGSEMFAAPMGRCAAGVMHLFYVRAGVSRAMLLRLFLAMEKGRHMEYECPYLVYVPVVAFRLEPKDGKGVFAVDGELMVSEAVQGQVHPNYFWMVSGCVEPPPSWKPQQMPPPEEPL
structure (smiles),measurement,setting,value
Cc1ccc(O)cc1Nc1ccnc2ccc(S(C)(=O)=O)cc12,inhibition,[1],-1.32%
same,inhibition,[2],1.04%
same,inhibition,[3],1.77%
same,inhibition,[4],3.63%
same,inhibition,[5],8.35%
same,inhibition,[6],5.42%
same,inhibition,[7],9.92%
same,inhibition,[8],6.57%
same,inhibition,[9],8.43%
same,inhibition,[10],6.64%
